High-throughput results as filed in PubChem.
MOR-DOR ag-1 = agonists of OPRM1-OPRD1 heterodimerization, primary screen, cell-based, luminescence | AID 504326, 2011 | Mu-type opioid receptor (Homo sapiens) + Delta-type opioid receptor (Homo sapiens), … | 340,000 tested, 0.3% active | activation, % at 9.3 µM | cells
Target sequence (P35372 whole entry, looked up): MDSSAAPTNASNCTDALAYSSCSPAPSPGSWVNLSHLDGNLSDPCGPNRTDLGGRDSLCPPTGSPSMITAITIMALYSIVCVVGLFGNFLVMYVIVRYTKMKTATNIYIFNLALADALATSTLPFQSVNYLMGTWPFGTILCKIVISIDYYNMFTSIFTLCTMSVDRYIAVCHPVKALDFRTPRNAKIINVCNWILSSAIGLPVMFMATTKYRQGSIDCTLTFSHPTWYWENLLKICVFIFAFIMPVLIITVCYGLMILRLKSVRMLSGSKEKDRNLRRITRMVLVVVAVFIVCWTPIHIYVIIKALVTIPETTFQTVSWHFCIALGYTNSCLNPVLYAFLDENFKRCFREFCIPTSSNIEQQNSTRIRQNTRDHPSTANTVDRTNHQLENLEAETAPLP
Target sequence (P41143 whole entry, looked up): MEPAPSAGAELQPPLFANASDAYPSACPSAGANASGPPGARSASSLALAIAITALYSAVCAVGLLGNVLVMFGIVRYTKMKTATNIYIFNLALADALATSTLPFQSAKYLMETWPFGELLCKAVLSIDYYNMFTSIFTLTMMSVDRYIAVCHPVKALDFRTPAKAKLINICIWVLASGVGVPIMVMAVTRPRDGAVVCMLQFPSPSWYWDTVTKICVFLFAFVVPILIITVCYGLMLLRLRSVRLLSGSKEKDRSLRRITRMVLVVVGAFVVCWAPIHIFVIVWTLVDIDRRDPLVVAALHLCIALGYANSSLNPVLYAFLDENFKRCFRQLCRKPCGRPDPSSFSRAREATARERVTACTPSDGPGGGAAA
HTR5A inv ctr = HTR5A inverse agonists in luminescence cell assay, primary screen, counter-screen for OPRM1-OPRD1 heterodimer inverse agonist project, full-deck HTS; 340,000 tested, 0.083% active; inhibition, % at 9.3 µM; 5-hydroxytryptamine receptor 5A (Homo sapiens), P47898; HTR5A cell line, inverse agonism; in the data active = inhibition mostly above about 23%, no sharp cut-off; inactive = mostly below about 18%
HTR5A ag ctr = HTR5A agonists in luminescence cell assay, primary screen, counter-screen for OPRM1-OPRD1 heterodimer agonist project, full-deck HTS; AID 504692, 2011; activation, % at 9.3 µM; 340,000 tested, 0.61% active; 5-hydroxytryptamine receptor 5A (Homo sapiens), P47898; cell-based; in the data active = activation mostly above about 9.5%, no sharp cut-off; inactive = mostly below about 7.6%
OPRM1-OPRD1 inv = inverse agonists of MOR-DOR heterodimerization, primary screen, cell-based, luminescence | inhibition, % at 9.3 µM | 340,000 tested, 0.21% active | cell-based MOR-DOR heterodimer luminescence, inverse agonism | AID 504357, 2011; in the data active = inhibition above about 22%, passing the limit was not always enough
MOR-DOR ag-2 = OPRM1-OPRD1 heterodimerization promoters, counter-screen for HTR5A agonist project, cell-based, luminescence; shares compounds with HTR5A ag ctr; U2OS counter-screen cells, complementation luminescence, 3 h; activation, % at 9.3 µM; 800 tested, 13% active; AID 504913, 2011
HTR5A ag conf = HTR5A agonists, retest of hits, confirmation, cell-based, luminescence; AID 504915, 2011; activation, % at 9.3 µM; 800 tested, 17% active; shares compounds with HTR5A ag ctr; HTR5A agonist cell assay; in the data active = activation above about 17%
Each line names hits and unclear results; the compound was inactive in the other large screens (follow-up assays come after a bar, where shown). A selection: hits, their analogues and other compounds. The true share with any hit is near 1.1%. Cut-off read from the data, not from the text of the source, unless noted: active = activation above about 18%; inactive = the rest.

Cc1onc(-c2ccccc2Cl)c1C(=O)NCCN1Cc2ccccc2C1=O	HTR5A ag ctr 29.2 | MOR-DOR ag-2 inactive | HTR5A ag conf inactive
CCO[C@@H]1OC(C(=O)NCc2ccccc2)=C[C@H](c2ccc3c(c2)OCO3)[C@H]1CCCO	none
O=C(NCC(=O)N1CCN(c2ccc(C(F)(F)F)cn2)CC1)c1ccc(Br)o1	none
COc1cccc(N2CC(=O)N(NC(=O)CSc3nc(C)cc(C)c3C#N)CC2=O)c1	none
CC(C)(C)NC(=O)NC(=O)COC(=O)CNC(=O)c1cccc(F)c1	HTR5A ag ctr 15 | MOR-DOR ag-2 56 | HTR5A ag conf 26
COc1cc(O)c(C(CCN2CCCCC2)c2ccc(N(C)C)cc2)c(OC)c1 (stereo not drawn)	HTR5A ag ctr 25.8 | MOR-DOR ag-2 45.5 | HTR5A ag conf inactive
Cc1ccc(C)c(NC(=O)CN(C)C(=O)c2cccc(-n3cccc3)c2)c1	none
COc1ccc(-n2c(C)cc(C(=O)COC(=O)c3ccc(O)cc3O)c2C)cc1	HTR5A ag ctr 15 | MOR-DOR ag-2 inactive | HTR5A ag conf inactive
CCC(C)(C)c1ccc(OCCCC[n+]2cccc(C)c2C)c(C(C)(C)CC)c1	HTR5A ag ctr 21 | MOR-DOR ag-2 inactive | HTR5A ag conf inactive
COc1ccc(-c2cn(Cc3ccc4c(c3)C(=O)c3ccccc3C4=O)nn2)cc1	none
COc1ccc(CCNC(=O)CSc2n[nH]c(C)c2[N+](=O)[O-])cc1OC	none
COCCn1c(=O)[nH]c2cc(C(=O)N3CCN(c4ccc(Cl)cc4)CC3)ccc2c1=O	none
O=C(NCCc1c[nH]c2ccccc12)C(=O)NCC(c1cccnc1)N1CCN(c2ccccc2)CC1 (stereo not drawn)	HTR5A ag ctr 23 | MOR-DOR ag-2 inactive | HTR5A ag conf 40
O=c1[nH]c2ccccc2cc1-c1nnn(-c2ccc(Cl)c(Cl)c2)n1	HTR5A ag ctr 17.9 | MOR-DOR ag-2 inactive | HTR5A ag conf inactive
Cc1cc(C(=O)COC(=O)c2ccc3c(c2)OCO3)c(C)n1CC1CCCO1 (stereo not drawn)	none
CN(CC(=O)Nc1ccc(Cl)cc1)C(=O)CCc1nc2sc3c(c2c(=O)[nH]1)CCCC3	HTR5A ag ctr 20.9 | MOR-DOR ag-2 inactive | HTR5A ag conf inactive
COc1ccc(C(=O)OCC(=O)Nc2ccc(N3CCOCC3)cc2)cc1	none
Cc1cccc2sc(NNC(=O)c3ccc(S(=O)(=O)N4CCCC(C)C4)cc3)nc12 (stereo not drawn)	HTR5A ag ctr 16.7 | MOR-DOR ag-2 inactive | HTR5A ag conf inactive
C=CCNC(=O)c1ccccc1NC(=O)C1CC(=O)N(C(C)C)C1 (stereo not drawn)	HTR5A ag ctr 16 | MOR-DOR ag-2 inactive | HTR5A ag conf inactive
CS(=O)(=O)Nc1cccc(C(=O)CC2(O)C(=O)Nc3ccccc32)c1 (stereo not drawn)	none
O=[N+]([O-])c1ccc2nc(C3CCCCC3)[nH]c2c1	none
CC(C)(C)OC(=O)C[C@@H]1C/C=C\C[C@@H](CC(=O)N[C@H](CO)Cc2ccccc2)C(=O)N2CCC[C@@H]2COC1=O	HTR5A ag ctr 16 | MOR-DOR ag-2 23 | HTR5A ag conf inactive
CCOP(=O)(OCC)c1nc(-c2ccc(Cl)cc2)oc1NCc1ccccc1	none
Cc1nc(-c2cccc(S(=O)(=O)N3CCCCC3)c2)cs1	none
O=C1C=C(N2CCOCC2)c2ccccc2C1=O	none
COc1cccc(NC(=O)CSCC(=O)Nc2ccccc2)c1	none
CCNC(=S)NN=C1c2ccccc2-c2ccccc21	none
CN(CC(=O)Nc1cccc(F)c1)C(=O)C1(c2ccccc2)CC1	HTR5A ag ctr 14 | MOR-DOR ag-2 inactive | HTR5A ag conf inactive
CC1Cc2ccccc2N1C(=O)COC(=O)c1ccc(Cl)c(S(=O)(=O)N2CCOCC2)c1 (stereo not drawn)	HTR5A ag ctr 24.1 | MOR-DOR ag-2 inactive | HTR5A ag conf inactive
CC(OC(=O)c1ccco1)C(=O)Nc1ccc(C(F)(F)F)cc1 (stereo not drawn)	HTR5A ag ctr 19.8 | MOR-DOR ag-2 inactive | HTR5A ag conf inactive
O=c1c(Cc2ccc(F)cc2)c(O)ccn1Cc1ccc(Cl)cc1Cl	HTR5A ag ctr 20.1 | MOR-DOR ag-2 inactive | HTR5A ag conf 47.3
COc1ccc(C(CNc2ccc(C(F)(F)F)cn2)N(C)C)cc1OC (stereo not drawn)	HTR5A ag ctr 18.8 | MOR-DOR ag-2 inactive | HTR5A ag conf inactive
CC1Cc2ccccc2N1C(=O)COC(=O)c1n[nH]c(=O)c2ccccc12 (stereo not drawn)	HTR5A ag ctr 39.8 | MOR-DOR ag-2 inactive | HTR5A ag conf inactive
c1ccc2c(c1)CNc1ccccc1C2	none
O=C(N/N=C/c1ccc(O)cc1)c1ccc(COc2cc(Cl)ccc2Cl)o1	HTR5A ag ctr 14.4 | MOR-DOR ag-2 41.1 | HTR5A ag conf inactive
CCCCCCCCCCOC(=O)Cn1c(COc2ccccc2)[n+](C)c2ccccc21	HTR5A ag ctr 15.2 | MOR-DOR ag-2 inactive | HTR5A ag conf inactive
Cc1ccc(N/N=C/c2ccc(N3CCOCC3)cc2)cc1C	none
Cc1cccc2c(=O)n3c(cc12)-c1[nH]c2ccccc2c1CC3	HTR5A ag ctr 15 | MOR-DOR ag-2 inactive | HTR5A ag conf inactive
COc1ccc(CNC(=O)C2CCN(S(=O)(=O)c3ccccc3)CC2)cc1	HTR5A ag ctr 20.7 | MOR-DOR ag-2 inactive | HTR5A ag conf inactive
COc1ccc(NC(=O)NCCN2CCN(c3cccc(Cl)c3)CC2)cc1	HTR5A ag ctr 19 | MOR-DOR ag-2 inactive | HTR5A ag conf 23
CCn1c(N2CCN(S(=O)(=O)c3ccc(OC)cc3)CC2)nc2ccccc21	HTR5A ag ctr 18 | MOR-DOR ag-2 inactive | HTR5A ag conf 37
CC1=CC(C)(C)N2C(=O)C3(NCCc4c3[nH]c3ccccc43)c3cc(C)cc1c32 (stereo not drawn)	HTR5A ag ctr 16.1 | MOR-DOR ag-2 32.2 | HTR5A ag conf inactive
Cc1ccc2c(c1)C(=O)C(=O)N2CCCOc1ccccc1	none
CCOc1cccc(N2CCN(CCNC(=O)Nc3ccc(C)cc3)CC2)c1C	HTR5A ag ctr 15 | MOR-DOR ag-2 inactive | HTR5A ag conf 20
CC(C)[C@H](NC(=O)c1ccccc1)C(=O)OCC(=O)Nc1ccc(S(=O)(=O)N2CCOCC2)cc1	none
COc1ccc(C(=O)NCC(=O)OCC(=O)NCc2ccco2)cc1	none
COc1ccc2[nH]c(C)c(CCNC(=S)Nc3cc(C)cc(C)c3)c2c1	HTR5A ag ctr 19.9 | MOR-DOR ag-2 inactive | HTR5A ag conf inactive
Cc1ccc(S(=O)(=O)N2CCN3CCCC3C2)cc1 (stereo not drawn)	none
O=c1c(Cc2ccc(F)cc2)c(O)ccn1Cc1ccc(F)cc1	none
CCN(CC)CCNC(=O)C(=O)NCC1OCCN1S(=O)(=O)c1cccs1 (stereo not drawn)	none
COc1ccc(Oc2ccc(C(F)(F)F)cc2NC(=O)c2ccc(OC)cc2)cc1	none
NNc1nc(-c2ccccc2)cc(-c2ccccc2O)n1	none
